Experimental data reported in PubChem BioAssay (NCATS).
Inconclusive results are not listed. Active and inactive are the calls of the source. Calls follow the shape of the dose curve; as a rule, active = well fitted inhibition curve with a large enough effect; inconclusive = small, poorly fitted or top-dose-only effect; inactive = flat fitted curve, though single readings scatter.

Key:
Experiment in all cases: qHTS profiling for inhibitors of Plasmodium falciparum proliferation (AID 504749); also: nearly all actives have a fitted effect of over 60% in size
Settings in all cases: P. falciparum in erythrocytes, SYBR Green DNA, 72 h; series mostly up to 28.7 µM
CP250 = test system: CP250
Method in brief: (§1)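 SYBR Green fluorescence of parasite DNA, read after lysis and overnight dark incubation, measured growth over 72 h in erythrocyte culture at 0.3% parasitemia and 2.5% hematocrit. Data normalised to DMSO and 0.29 uM artemisinin, with plate-drift correction.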

CP252 = test system: CP252
Method in brief: as §1

CP256 = test system: CP256
Method in brief: as §1

CP260 = test system: CP260
Method in brief: as §1

CP262 = test system: CP262
Method in brief: as §1

CP265 = test system: CP265
Method in brief: as §1

CP266 = test system: CP266
Method in brief: as §1

CP268 = test system: CP268
Method in brief: as §1

CP269 = test system: CP269
Method in brief: as §1

CP286 = test system: CP286
Method in brief: as §1

Measured: Potency
Potency is read from the fitted curve at half-maximal effect.

O=C(O)CO.[NH2-].[NH2-].[Pt+2]
inactive: all assays above

Nc1ccn([C@@H]2O[C@H](CO)[C@H](O)C2(F)F)c(=O)n1
active: CP250 5.01 µM | CP252 3.55 µM | CP256 1.58 µM | CP260 3.98 µM | CP262 2.69 µM | CP265 3.98 µM | CP266 4.78 µM | CP268 6.01 µM | CP269 4.78 µM | CP286 3.98 µM

CC(C)(C)NC(=O)[C@H]1CN(Cc2cccnc2)CCN1C[C@@H](O)C[C@@H](Cc1ccccc1)C(=O)N[C@H]1c2ccccc2C[C@H]1O
inactive: CP262
active: CP252 12.6 µM | CP269 13.5 µM

COc1c(N2C[C@@H]3CCCN[C@H]3C2)c(F)cc2c(=O)c(C(=O)O)cn(C3CC3)c12
not listed: CP268
inactive: all other assays above

O=c1[nH]c(=O)n(C2CCCO2)cc1F (stereo unspecified)
inactive: all assays above

CN1c2cc(O)c(N=NC(N)=O)cc2CC1S(=O)(=O)O (stereo unspecified)
inactive: all assays above

COC(=O)C1=C(C)NC(C)=C(C(=O)OCCN2CCN(C(c3ccccc3)c3ccccc3)CC2)C1c1cccc([N+](=O)[O-])c1 (stereo unspecified)
active: CP250 4.47 µM | CP252 2.82 µM | CP256 3.55 µM | CP260 2.51 µM | CP262 4.78 µM | CP266 6.75 µM | CP268 4.78 µM | CP269 4.26 µM | CP286 2.51 µM

CCC1=C[C@@H]2CN(C1)Cc1c([nH]c3ccccc13)[C@@](C(=O)OC)(c1cc3c(cc1OC)N(C)[C@@H]1[C@@](O)(C(=O)OC)[C@H](OC(C)=O)[C@]4(CC)C=CCN5CC[C@]31[C@@H]54)C2
active: CP250 3.98 µM | CP252 2.82 µM | CP256 2 µM | CP260 2.82 µM | CP262 3.01 µM | CP265 2 µM | CP266 4.26 µM | CP268 3.38 µM | CP269 1.9 µM | CP286 2 µM

COc1cc(C(=O)NS(=O)(=O)c2ccccc2C)ccc1Cc1cn(C)c2ccc(NC(=O)OC3CCCC3)cc12
not listed: CP269
inactive: all other assays above

Nc1ccn([C@@H]2CS[C@H](CO)O2)c(=O)n1
inactive: all assays above

C[C@H]1C[C@@H]2[C@@H]([C@@H](O)C[C@@]3(C)[C@H]2CC[C@]3(O)C(=O)CO)[C@@]2(C)C=CC(=O)C=C12
inactive: all assays above

Nc1ccc(S(=O)(=O)Nc2ncccn2)cc1
inactive: all assays above

CC1(C)O[C@@H]2C[C@@H]3[C@H]4C[C@@H](F)C5=CC(=O)C=C[C@]5(C)[C@@]4(F)[C@@H](O)C[C@]3(C)[C@]2(C(=O)CO)O1
not listed: CP266 | CP268 | CP269
inactive: all other assays above

CC=CC1=C(C(=O)O)N2C(=O)[C@H](NC(=O)[C@H](N)c3ccc(O)cc3)[C@@H]2SC1
inactive: all assays above

COC(=O)C[C@](O)(CCCC(C)(C)O)C(=O)O[C@@H]1C(OC)=C[C@]23CCCN2CCc2cc4c(cc2[C@H]13)OCO4
active: CP250 0.0282 µM | CP252 0.0316 µM | CP256 0.0316 µM | CP260 0.0282 µM | CP262 0.0338 µM | CP265 0.0316 µM | CP268 0.0379 µM | CP269 0.0338 µM | CP286 0.0282 µM

CC[C@H]1CN2CCc3cc(OC)c(OC)cc3[C@H]2C[C@@H]1C[C@@H]1NCCc2cc(OC)c(OC)cc21
active: CP250 0.316 µM | CP252 0.562 µM | CP256 0.355 µM | CP260 0.126 µM | CP262 0.757 µM | CP265 0.447 µM | CP266 0.675 µM | CP268 0.426 µM | CP269 0.301 µM | CP286 0.158 µM
